# Test results from PubChem BioAssay AID1347415 (National Center for Advancing Translational Sciences (NCATS), 2020).
# Inconclusive results are not listed. Entries that show only a call come without a potency. Calls of active or inactive are those of the source. Calls follow the shape of the dose curve; as a rule, active = well fitted inhibition curve with a large enough effect; inconclusive = small, poorly fitted or top-dose-only effect; inactive = no such curve, though single readings can be large or run the other way.
# Experiment: qHTS to identify inhibitors of the type 1 interferon - major histocompatibility complex class I in skeletal muscle: tertiary screen by RT-qPCR
# Details: C25cl48 human myoblasts, IFN-beta, HLA-B RT-qPCR, 24 h; series mostly up to 49.8 µM
# Text: Assay Submitter (PI): Travis B. Kinder Ph.D. & James Inglese Ph.D. Assay Development and Screening Technology Laboratory (ADST) National Center for Advancing Translational Sciences (NCATS), Rockville, MD National Institute of Health (NIH), Bethesda, Maryland Idiopathic inflammatory myopathies, collectively referred to as myositis, are a group of rare autoimmune diseases characterized by skeletal muscle inflammation, weakness, and usually accompanied by systemic pathologies of the skin, lungs, or vasculature. Current immunosuppressive therapies and glucocorticoids are often not curative and are accompanied by harsh side effects, especially in children with juvenile myositis. We initiated a drug repurposing and development program to identify more targeted, less toxic therapeutics to treat myositis. Although its cause is not known, muscle from a subset of patients have an abundance of the inflammatory type 1 interferon (IFN) and a down-stream product major histocompatibility complex class I (MHC class I), which are both thought to contribute to damage and weakness. We conducted quantitative high throughput screening (qHTS) on 6,576 compounds (4,679 unique) through a series of cell-based assays to identify those that inhibit the IFN-stimulated expression of MHC class I in muscle precursor cells (myoblasts). The compound identification and evaluation strategy utilized a primary screen with reporter-tagged MHC class I in genome-engineered myoblasts, ATP content counter screen for viability, HLA-ABC immunofluorescence secondary screen, and HLA-B RT-qPCR tertiary screen. To determine if active compounds identified by qHTS in HLA-B HiBit reporter cells, and confirmed by HLA-ABC immunofluorescence, can inhibit the transcription of HLA-B mRNA, compounds were assayed by RT-qPCR. Briefly, 62 compounds identified from primary, counter, and secondary screening as inhibitory with minimal cytotoxicity were dispensed into 384-well plates using acoustic dispensing in a 6-point, 1:7 titration with a high final concentration of 10 uM. Normal immortalized human myoblasts C25cl48 were added to the plate with 4.0 ng/ml human IFN-beta for 24 hours, and cells were harvested and assayed by the Cells-to-Ct kit with TaqMan assays (Thermo Fisher).
# PROTOCOL TABLE (as described by Inglese et al., 2007) SEQUENCE No. (e.g., 1, 2, 3, etc.); […] (e.g., Cells, Incubation, Reagent, etc.); VALUE; DESCRIPTION 0; Compounds; 150 nl; Follow-up compounds dispensed at 150 nl/well with Labcyte Echo 655 acoustic dispenser into one Corning white/clear bottom, high base TC 384-well plates (3765) 1a; Cells; 30 uL; Using a p200 manual pipette, seed 780 cells/well into 1 plate in 30 ul/well of iHSKM growth medium without dexamethasone into columns wells A1-A6. […]
row,SMILES,Potency
1,C[C@@H]1O[C@@H](O[C@H]2C[C@@H](O)[C@]3(CO)[C@H]4[C@H](O)C[C@]5(C)[C@@H](C6=CC(=O)OC6)CC[C@]5(O)[C@@H]4CC[C@]3(O)C2)[C@H](O)[C@H](O)[C@H]1O,inactive
2,COc1cccc2c1C(=O)c1c(O)c3c(c(O)c1C2=O)C[C@@](O)(C(=O)CO)CC3OC1CC(N2CCOC(OC)C2)C(O)C(C)O1 (stereo not given in full),92.4 nM (active)
3,CC(C)[C@]12O[C@H]1[C@@H]1O[C@@]13[C@@]1(C)CCC4=C(COC4=O)[C@@H]1C[C@@H]1O[C@@]13C2=O,inactive
4,Cc1[nH]nc2ccc(-c3cncc(OC[C@@H](N)Cc4c[nH]c5ccccc45)c3)cc12,207 nM (active)
5,C[C@@H]1O[C@@H](O[C@@H]2C=C3CC[C@@H]4[C@H](CC[C@]5(C)[C@@H](c6ccc(=O)oc6)CC[C@]45O)[C@@]3(C)CC2)[C@H](O)[C@H](O)[C@H]1O,inactive
